The record followed here is PubChem BioAssay (EPA / NIEHS).

Calls of active or inactive are those of the source. How the source made its calls: active means hit-call score of the fitted dose curve at least 0.9, where 1 is the maximum; inactive means score below 0.9.

What is called AC50 is the concentration giving half of the maximal activity seen.

A short description of experiment [1]: ATG_E_Box_CIS: Attagene CIS-FACTORIAL HepG2 Assay for human Enhancer Box (E-box) (AID 2282936). As to conditions: HepG2 E-box cis-reporter transcription, actives raise or lower the signal. An outline of the steps: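 Multiplexed CIS reporter system in transiently transfected HepG2 cells measures native transcription factor activity. Reporter RNA after 24 h exposure is profiled by RT-PCR-capillary electrophoresis.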

Experiment [2] can be described thus: ATG_M_61_CIS: Attagene CIS-FACTORIAL HepG2 Assay for M61 Transcription Factor (Internal Marker) (AID 2282937). As to conditions: HepG2 Attagene CIS-FACTORIAL M61 internal marker reporter; actives raise or lower the signal. The gist of the method: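 Human liver HepG2, transient MRTU transfection (cis promoter elements), 24 h compound. Total RNA → oligo(dT) RT → PCR → FAM label → HpaI → CE. Internal background marker; bidirectional fitting, DMSO = baseline.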

Experiment [3] in a line: ATG_EGR_CIS: Attagene CIS-FACTORIAL HepG2 Assay for human Early Growth Response 1 (EGR1) (AID 2282938). The settings on record: HepG2 Attagene CIS-FACTORIAL EGR reporter mRNA; actives raise or lower the signal. An outline of the steps:
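Transient transfection of human HepG2 with multiple cis-regulated reporter units, chemical exposure 24 h, total RNA isolated. Reverse transcription, PCR, fluorescent labelling and capillary electrophoresis quantify reporter transcripts; activity fitted bidirectionally against DMSO.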

Experiment [4] is described as follows: ATG_M_19_CIS: Attagene CIS-FACTORIAL HepG2 Assay for M19 Transcription Factor (Internal Marker) (AID 2282939). As to conditions: HepG2 Attagene CIS-FACTORIAL M19 internal marker reporter; actives raise or lower the signal. An outline of the steps: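 Signals come from fluorescence of labelled reporter-specific PCR fragments resolved by capillary electrophoresis, following 24 h treatment of HepG2 cells transfected with cis-promoter reporter units; activity was fitted in both directions relative to DMSO.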

Experiment [5] is described as follows: ATG_ERE_CIS: Attagene CIS-FACTORIAL HepG2 Assay for Estrogen Response Element (ERE) (AID 2282940). The settings on record: HepG2 ERE cis-reporter, Attagene RNA transcript; actives raise or lower the signal. An outline of the steps: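 Fluorescence of capillary-separated, FAM-labelled reporter cDNA fragments indicates reporter mRNA levels in HepG2 cells exposed to chemicals for 24 h. Transient transfection with cis-regulated units; data fitted in both directions against DMSO.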

Experiment [6] is described as follows: ATG_Ets_CIS: Attagene CIS-FACTORIAL HepG2 Assay for human Erythroblast Transformation Specific (ETS) (AID 2282941). As to conditions: HepG2 ETS cis-reporter transcription, actives raise or lower the signal. An outline of the steps:
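Steps: transfect HepG2 with multiple reporter units; treat compound 24 h; isolate RNA, DNase-treat, reverse-transcribe; PCR-amplify, label with 6-FAM, digest with HpaI; separate by capillary electrophoresis. Activity fitted both directions versus DMSO.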

Experiment [7] deals with Hepatocyte nuclear factor 3-beta (Homo sapiens) (UniProt Q9Y261). Nature of the experiment: ATG_FoxA2_CIS: Attagene CIS-FACTORIAL HepG2 Assay for human Forkhead box A2 (FOXA2) (AID 2282942). The settings on record: HepG2 cis-reporter transcription factor activity, 24 h; actives raise or lower the signal. The gist of the method:
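Transient MRTU transfection of HepG2 liver cells; 24 h treatment; total RNA → oligo(dT) RT → PCR → FAM primer extension → HpaI cut → CE. Bidirectional fit vs DMSO.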

Experiment [8] can be described thus: ATG_FoxO_CIS: Attagene CIS-FACTORIAL HepG2 Assay for human Forkhead box O (FoxO) (AID 2282943). The settings on record: HepG2 Attagene cis-reporter, FoxO element, mRNA; actives raise or lower the signal. The gist of the method: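 Values reflect reporter mRNA induction or loss in HepG2 cells 24 h post-dosing, fitted bidirectionally with DMSO as negative control and baseline. Detection used RT-PCR and fluorescence capillary electrophoresis.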

Experiment [9] is described as follows: ATG_GLI_CIS: Attagene CIS-FACTORIAL HepG2 Assay for human Zinc Finger Protein GLI1 (AID 2282945). As to conditions: HepG2, Attagene cis-factorial reporter mRNA, GLI element; actives raise or lower the signal. An outline of the steps:
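HepG2 cells transiently transfected with cis-promoter multiplexed reporter units report endogenous transcription factor activity. After 24 h chemical exposure, reporter mRNA was quantified by RT-PCR, 6-FAM labelling, HpaI digestion and capillary electrophoresis, with bidirectional fitting against DMSO.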

The target of experiment [10] is Bile acid receptor (Homo sapiens) (UniProt Q96RI1). The experiment in a line: ATG_IR1_CIS: Attagene CIS-FACTORIAL HepG2 Assay for human Nuclear Receptor Subfamily 1 Group H Member 4 (NR1H4), IR1 submotif (AID 2282946). The settings on record: IR1 reporter transcription, actives raise or lower the signal. The gist of the method: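 Transient MRTU transfection, HepG2; 24 h dosing; RNA → RT-PCR → 6-FAM primer extension → HpaI digest → capillary electrophoresis fluorescence. Gain/loss of signal fitted relative to DMSO.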

Experiment [11] can be described thus: ATG_GRE_CIS: Attagene CIS-FACTORIAL HepG2 Assay for human Glucocorticoid Response Elements (GRE) (AID 2282947). As to conditions: HepG2 GRE cis-reporter, Attagene multiplex mRNA; actives raise or lower the signal. An outline of the steps:
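Following 24 h chemical exposure of transiently transfected HepG2 cells, total RNA was reverse-transcribed and reporter cDNA amplified, fluorescently labelled and sized by capillary electrophoresis. Signal gain or loss was fitted relative to DMSO vehicle.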

A short description of experiment [12]: ATG_M_06_CIS: Attagene CIS-FACTORIAL HepG2 Assay for M06 Transcription Factor (Internal Marker) (AID 2282950). The settings on record: HepG2 Attagene CIS-FACTORIAL M06 internal marker reporter; actives raise or lower the signal. An outline of the steps: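 HepG2 liver cells, 24 h exposure. Reporter transcripts from transfected cis-element constructs quantified by RT-PCR/capillary electrophoresis fluorescence. Bidirectional curve fit against DMSO.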

Experiment [13] addresses Hypoxia-inducible factor 1-alpha (Homo sapiens) (UniProt Q16665). The experiment in a line: ATG_HIF1a_CIS: Attagene CIS-FACTORIAL HepG2 Assay for human Hypoxia Inducible Factor 1 (HIF1A) (AID 2282951). The settings on record: HepG2 Attagene cis-factorial HIF1a reporter transcription; actives raise or lower the signal. The gist of the method: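 Transient MRTU transfection of human HepG2 liver cells, 24 h compound treatment, then total RNA isolation, oligo(dT) reverse transcription, PCR amplification, fluorescent labelling and capillary electrophoresis of reporter fragments. Gain or loss relative to DMSO.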

In experiment [14] the target is Hepatocyte nuclear factor 6 (Homo sapiens) (UniProt Q9UBC0). Nature of the experiment: ATG_HNF6_CIS: Attagene CIS-FACTORIAL HepG2 Assay for human Hepatocyte Nuclear Factor 6 (HNF6) (AID 2282952). As to conditions: HepG2 Attagene cis-factorial HNF6 reporter transcription; actives raise or lower the signal. The gist of the method:
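HepG2 cells transiently transfected with cis-element-driven multiplexed reporter units measuring endogenous transcription factor activity. After 24 h exposure, reporter mRNA quantified by RT-PCR, FAM-labelled fragments and capillary electrophoresis; bidirectional fitting versus DMSO.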

Experiment [15] deals with Heat shock factor protein 1 (Homo sapiens) (UniProt Q00613). The experiment in a line: ATG_HSE_CIS: Attagene CIS-FACTORIAL HepG2 Assay for human Heat Shock Transcription Factor 1 (HSE) (AID 2282953). As to conditions: HepG2 HSE cis-reporter, Attagene RNA transcription; actives raise or lower the signal. An outline of the steps: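 Endogenous transcription factor activity captured via cis-promoter reporter units transfected into HepG2; treatment lasted 24 h. Fluorescence intensity of reporter fragments analysed with bidirectional curve fitting, DMSO baseline.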

Experiment [16] is described as follows: ATG_MRE_CIS: Attagene CIS-FACTORIAL HepG2 Assay for human Metal Responsive Element (MRE) (AID 2282954). As to conditions: HepG2 MRE cis-reporter transcription, Attagene multiplex; actives raise or lower the signal. The gist of the method: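 Step one: transfect HepG2 with cis-regulated reporter units. Step two: dose 24 h. Step three: isolate RNA, RT-PCR, 6-FAM label, HpaI digest, capillary electrophoresis. Fit bidirectionally to DMSO.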

The nature of experiment [17]: ATG_PBREM_CIS: Attagene CIS-FACTORIAL HepG2 Assay for human Phenobarbital-responsive Enhancer Module (PBREM) (AID 2282955). As to conditions: HepG2 PBREM cis-reporter, Attagene multiplexed transcription; actives raise or lower the signal. An outline of the steps:
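Endogenous transcription factors in human liver HepG2 cells drive a PBREM cis-element reporter, whose transcript level after 24 h treatment is quantified by RT-PCR with capillary electrophoresis; activity fitted in both directions against DMSO.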

Experiment [18] in a line: ATG_ISRE_CIS: Attagene CIS-FACTORIAL HepG2 Assay for human Interferon Regulatory Factor 1 (IRF1) binding to an Interferon-Stimulated Response Element (ISRE) (AID 2282948). As to conditions: HepG2 ISRE cis-reporter (Attagene), mRNA transcription readout; actives raise or lower the signal. An outline of the steps:
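Transfected HepG2 (multiple reporter transcription units, cis elements) dosed 24 h. RNA → oligo(dT) RT → PCR → 6-FAM primer extension → HpaI → CE. DMSO = negative control/baseline.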

Experiment [19] is described as follows: ATG_M_32_CIS: Attagene CIS-FACTORIAL HepG2 Assay for M32 Transcription Factor (Internal Marker) (AID 2282949).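 Further: background control marker of the multiplexed CIS panel rather than a real target.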 As to conditions: HepG2 Attagene cis-factorial M32 reporter, mRNA; actives raise or lower the signal. The gist of the method:
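HepG2 cells transiently transfected with multiplexed cis-regulated reporter units, dosed 24 h. Reporter mRNA quantified by RT-PCR, 6-FAM labelling, HpaI digestion and capillary electrophoresis; bidirectional fit vs DMSO.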

A short description of experiment [20]: ATG_GATA_CIS: Attagene CIS-FACTORIAL HepG2 Assay for human GATA Binding Protein (AID 2282944). As to conditions: HepG2 GATA cis-element reporter, Attagene multiplex mRNA; actives raise or lower the signal. The gist of the method:
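After transfecting HepG2 cells with multiple cis-regulated reporter units, chemicals are dosed for 24 h; isolated RNA undergoes RT-PCR and fluorescent labeling before capillary electrophoresis, with activity expressed against DMSO.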

Chain of Heat shock factor protein 1 (Homo sapiens) (Q00613 whole entry, looked up, the tested form may be a part): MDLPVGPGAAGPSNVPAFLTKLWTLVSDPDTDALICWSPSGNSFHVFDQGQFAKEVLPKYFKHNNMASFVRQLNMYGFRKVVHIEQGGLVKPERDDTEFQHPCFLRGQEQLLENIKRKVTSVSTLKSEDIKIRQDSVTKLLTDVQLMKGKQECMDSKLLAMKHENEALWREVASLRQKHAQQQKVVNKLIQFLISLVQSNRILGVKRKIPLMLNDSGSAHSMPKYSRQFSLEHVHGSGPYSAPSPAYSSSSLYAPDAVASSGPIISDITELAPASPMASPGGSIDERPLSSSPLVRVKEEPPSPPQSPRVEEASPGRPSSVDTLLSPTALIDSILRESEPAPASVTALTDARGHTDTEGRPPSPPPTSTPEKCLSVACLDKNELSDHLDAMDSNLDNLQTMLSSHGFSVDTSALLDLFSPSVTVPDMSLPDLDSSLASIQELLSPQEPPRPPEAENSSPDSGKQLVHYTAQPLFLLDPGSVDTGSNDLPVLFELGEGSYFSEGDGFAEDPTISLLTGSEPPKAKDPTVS
Chain of Hepatocyte nuclear factor 3-beta (Homo sapiens) (Q9Y261 whole entry, looked up): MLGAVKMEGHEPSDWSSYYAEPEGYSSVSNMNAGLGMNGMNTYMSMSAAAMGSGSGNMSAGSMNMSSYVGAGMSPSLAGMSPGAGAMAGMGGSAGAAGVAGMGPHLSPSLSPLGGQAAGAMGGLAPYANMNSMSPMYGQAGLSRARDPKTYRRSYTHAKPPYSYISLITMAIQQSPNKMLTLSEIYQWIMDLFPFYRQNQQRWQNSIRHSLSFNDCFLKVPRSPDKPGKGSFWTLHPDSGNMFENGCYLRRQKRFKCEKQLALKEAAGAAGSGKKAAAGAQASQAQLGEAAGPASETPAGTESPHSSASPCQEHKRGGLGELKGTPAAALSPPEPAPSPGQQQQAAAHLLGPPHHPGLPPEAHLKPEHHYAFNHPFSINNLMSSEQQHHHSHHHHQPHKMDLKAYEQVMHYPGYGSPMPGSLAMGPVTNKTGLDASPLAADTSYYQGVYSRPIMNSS
Chain of Bile acid receptor (Homo sapiens) (Q96RI1 whole entry, looked up): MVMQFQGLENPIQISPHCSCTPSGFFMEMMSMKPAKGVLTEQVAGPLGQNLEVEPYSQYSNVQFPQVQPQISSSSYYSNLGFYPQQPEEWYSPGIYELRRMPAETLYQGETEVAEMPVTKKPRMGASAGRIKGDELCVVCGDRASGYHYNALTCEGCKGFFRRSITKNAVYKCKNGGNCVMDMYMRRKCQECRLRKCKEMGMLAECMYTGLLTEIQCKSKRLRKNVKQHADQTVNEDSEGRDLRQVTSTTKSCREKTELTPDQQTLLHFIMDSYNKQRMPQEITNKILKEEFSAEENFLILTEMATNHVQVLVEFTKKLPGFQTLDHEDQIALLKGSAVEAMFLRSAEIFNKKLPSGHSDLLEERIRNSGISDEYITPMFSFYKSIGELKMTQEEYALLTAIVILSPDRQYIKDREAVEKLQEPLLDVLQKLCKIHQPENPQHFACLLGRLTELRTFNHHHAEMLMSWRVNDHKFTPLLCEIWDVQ
Chain of Hepatocyte nuclear factor 6 (Homo sapiens) (Q9UBC0 whole entry, looked up, the tested form may be a part): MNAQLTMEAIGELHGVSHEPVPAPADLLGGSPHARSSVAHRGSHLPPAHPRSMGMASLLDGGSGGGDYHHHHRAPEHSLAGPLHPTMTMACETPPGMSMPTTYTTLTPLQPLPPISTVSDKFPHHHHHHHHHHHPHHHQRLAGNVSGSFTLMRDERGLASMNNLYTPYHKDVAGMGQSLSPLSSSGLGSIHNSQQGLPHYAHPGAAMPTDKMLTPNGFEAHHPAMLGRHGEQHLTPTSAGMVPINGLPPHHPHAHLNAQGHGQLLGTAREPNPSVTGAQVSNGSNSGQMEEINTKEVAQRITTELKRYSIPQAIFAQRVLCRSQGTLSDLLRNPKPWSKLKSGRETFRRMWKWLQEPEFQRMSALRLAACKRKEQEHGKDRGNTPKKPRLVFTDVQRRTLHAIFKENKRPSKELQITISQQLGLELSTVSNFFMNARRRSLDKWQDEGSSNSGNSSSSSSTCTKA
Chain of Hypoxia-inducible factor 1-alpha (Homo sapiens) (Q16665 whole entry, looked up, the tested form may be a part): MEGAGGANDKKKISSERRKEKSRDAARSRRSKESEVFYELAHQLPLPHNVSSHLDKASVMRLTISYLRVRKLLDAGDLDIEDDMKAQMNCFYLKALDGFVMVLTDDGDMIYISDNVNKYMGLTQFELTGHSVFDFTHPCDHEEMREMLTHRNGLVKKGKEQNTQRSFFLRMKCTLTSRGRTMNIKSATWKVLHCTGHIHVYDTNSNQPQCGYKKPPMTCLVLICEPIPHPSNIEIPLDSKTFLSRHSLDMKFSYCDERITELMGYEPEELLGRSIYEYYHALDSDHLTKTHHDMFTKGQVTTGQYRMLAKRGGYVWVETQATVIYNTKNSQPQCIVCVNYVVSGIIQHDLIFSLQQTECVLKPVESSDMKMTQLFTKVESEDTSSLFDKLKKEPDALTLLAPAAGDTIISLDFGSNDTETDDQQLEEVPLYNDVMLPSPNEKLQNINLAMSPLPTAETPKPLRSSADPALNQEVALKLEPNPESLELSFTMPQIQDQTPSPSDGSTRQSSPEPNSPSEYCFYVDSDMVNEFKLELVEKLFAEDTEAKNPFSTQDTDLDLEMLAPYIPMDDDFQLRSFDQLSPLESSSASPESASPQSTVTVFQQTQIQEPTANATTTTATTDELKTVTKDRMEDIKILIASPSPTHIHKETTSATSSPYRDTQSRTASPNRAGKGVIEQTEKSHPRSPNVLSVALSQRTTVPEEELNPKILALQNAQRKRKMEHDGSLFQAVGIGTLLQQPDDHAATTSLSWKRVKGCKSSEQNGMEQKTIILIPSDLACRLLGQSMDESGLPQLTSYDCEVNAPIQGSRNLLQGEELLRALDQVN

Regarding `Cc1cc(O)c(Cl)c(C)c1Cl`, the outcome in experiment [1], in [2], in experiment [3], in experiment [4], in experiment [6] and in experiment [7] was inactive. The call in experiment [8], in [9], in experiment [10], in experiment [11], in experiment [12] and in experiment [13] was inactive. Further, the compound was called inactive in experiment [14], in experiment [15], in experiment [16] and in experiment [17]. Further, the AC50 in [5] was 28.3 µM (active).
`Cc1cccc(N)n1`: the result in [1], in experiment [2], in experiment [3], in experiment [4], in [5] and in experiment [6] was inactive. Further, the call in experiment [7], in [8], in [9], in [10], in experiment [18] and in [19] was inactive. The compound was classed as inactive in [12], in experiment [13], in [14], in [15] and in experiment [16].
In the case of `CC(C)C(=O)C(C)C`, the outcome in [1], in experiment [2], in experiment [4], in [6], in experiment [7] and in experiment [20] was inactive. The compound was called inactive in experiment [9], in experiment [10], in experiment [11], in experiment [18], in experiment [19] and in experiment [12]. Also, the result in experiment [13], in experiment [14], in experiment [16] and in [17] was inactive. Further, the AC50 in [3] was 59.4 µM (active); in experiment [8], 65.6 µM (active); in [15], 68.7 µM (active).
With `CC(=O)Oc1ccc(C(C)=O)cc1`, the outcome in experiment [1], in experiment [2], in [3], in experiment [4], in [5] and in experiment [6] was inactive. In addition, the call in experiment [7], in experiment [8], in [9], in experiment [10], in experiment [19] and in [12] was inactive. Also, the compound was called inactive in [13], in [14], in [15], in experiment [16] and in experiment [17].
In the case of `C1=CCCC1`, the result in [1], in experiment [2], in experiment [3], in experiment [4], in [6] and in experiment [7] was inactive. For the same compound, the call in experiment [8], in [20], in experiment [9], in experiment [10], in experiment [11] and in [18] was inactive. The compound was classed as inactive in experiment [19], in experiment [12], in experiment [14], in [15] and in [16]. The AC50 in [13] is 48.6 µM (active).
Turning to `Cn1c([N+](=O)[O-])cnc1COC(N)=O`, the outcome in experiment [1], in experiment [3], in experiment [4], in experiment [5], in [6] and in experiment [7] was inactive. The compound was classed as inactive in [8], in [20], in experiment [9], in experiment [11], in experiment [18] and in [19]. The outcome in experiment [12], in experiment [14], in [15] and in experiment [16] was inactive.
For `O=C1C(N(CO)C(=O)NCO)N(CO)C(=O)N1CO` (stereo not given), the result in [1], in experiment [2], in [3], in [4], in experiment [6] and in experiment [7] was inactive. Also, the compound was called inactive in [8], in [20], in experiment [9], in [18], in experiment [12] and in experiment [13]. The outcome in experiment [14], in [15], in experiment [16] and in experiment [17] was inactive.
